Source: PubChem
PABP polyA inh = PABP poly(A) RNA binding inhibitors, primary screen, biochemical, fluorescence polarization, uHTS; Polyadenylate-binding protein 1 (Homo sapiens), P11940; inhibition, % at 35 µM; 1% of 290,000 active; AID 2014, 2009;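 also: calls also rest on retests at 20 µM and on dose response follow-up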
ALR H2O2 inh = inhibitors of human ALR sulfhydryl oxidase, primary screen, biochemical, H2O2 detection, HRP-luminol luminescence, single point | purified ALR, DTT oxidation | AID 485317, 2010 | FAD-linked sulfhydryl oxidase ALR (Homo sapiens), P55789 | inhibition, % (test concentration not listed) | 3.8% of 290,000 active;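 active = mean replicate inhibition above about 79%, with every replicate also reaching it, limit read from the data; inconclusive = only one of the two criteria met; inactive = mean below limit and not every replicate reaching it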
Target sequence (P55789 whole entry, looked up): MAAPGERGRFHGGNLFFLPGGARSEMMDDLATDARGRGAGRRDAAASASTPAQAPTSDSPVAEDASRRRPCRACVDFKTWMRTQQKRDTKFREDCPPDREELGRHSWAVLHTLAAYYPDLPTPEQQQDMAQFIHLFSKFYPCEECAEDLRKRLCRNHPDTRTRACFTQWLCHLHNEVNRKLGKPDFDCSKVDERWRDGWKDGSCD
UBC9 SUMO inh = inhibitors of in vitro SUMOylation cascade, primary screen, biochemical, HTRF, uHTS | AID 2006, 2009 | SUMO-conjugating enzyme UBC9 (Homo sapiens), P63279 | HTRF SUMOylation assay, SAE1/SAE2 + UBC9 | inhibition, % at 35 µM | 0.36% of 290,000 active; in the data active = inhibition above about 50%, passing the limit was not always enough; inconclusive = no clear call, values can overlap the other calls
Target sequence (P63279 whole entry, looked up): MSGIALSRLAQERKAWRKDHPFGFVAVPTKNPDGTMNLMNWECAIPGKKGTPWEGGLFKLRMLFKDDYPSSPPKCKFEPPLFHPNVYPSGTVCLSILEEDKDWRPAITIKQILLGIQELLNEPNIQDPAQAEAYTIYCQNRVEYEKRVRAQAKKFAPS
Efflux pump mplx = inhibitors of Candida efflux pumps in yeast, primary screen, S. cerevisiae, Nile Red, multiplex; S. cerevisiae Candida pump triplex; inhibition, % at 10 µM; 0.44% of 330,000 active; AID 485275, 2010;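 active = plate passing quality check with inhibition over a set limit, or well fluorescence over plate mean plus 4 SD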;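 also: Nile Red retained in pooled yeast measured as flow cytometry median fluorescence; 0% = buffer negative control and 100% = Enniatin B positive control; higher means more Nile Red kept so more efflux inhibition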
eIF4H FP inh = human eIF4H binding inhibitors, primary screen, translation initiation inhibitor project, biochemical, uHTS, fluorescence polarization; 0.94% of 290,000 active; AID 2012, 2009; eIF4H fluorescence polarization binding assay; Eukaryotic translation initiation factor 4H (Homo sapiens), Q15056; inhibition, % at 35 µM;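 also: calls also rest on retests at 20 µM and on dose response follow-up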
PABP1 MLLE inh = inhibitors of PABP1 MLLE–PAM2 peptide binding, primary screen, biochemical, fluorescence polarization, FITC-PAM2, GST-MLLE | inhibition, % at 20 µM | 0.36% of 360,000 active | AID 588489, 2011; in the data active = inhibition above about 35%, passing the limit was not always enough;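 also: plate controls were DMSO wells with GST-MLLE for no effect and wells lacking GST-MLLE protein for full effect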
The depositor's hits bear a star; ? = inconclusive; . = no result given; + = active, no number. An excerpt weighted towards active compounds, which were near 4.7% of everything screened. Unless noted, no rule for the calls is given here.

SMILES | PABP polyA inh | ALR H2O2 inh | UBC9 SUMO inh | Efflux pump mplx | eIF4H FP inh | PABP1 MLLE inh
CCOC(=O)c1sc(N)c(C#N)c1CSc1nc2ccc(C)cc2[nH]1 | -1 | 91* | 17 | 0 | -10 | -120
Cc1cc(C)nc(Nc2n[nH]c(-c3ccc(N)cc3)n2)n1 | -7 | 99* | 8 | 0 | 8 | 3
Cc1cc2cc(CNC(=S)Nc3ccc(OC(F)F)cc3)ccc2n1C | + | -6 | 14 | 0 | 75* | 39*
CCOc1ccc(C2C(C(=O)c3ccc(C)o3)=C(O)C(=O)N2c2cc(C)on2)cc1OC (configuration not stated) | 3 | 3 | 5 | 0 | 29 | -5
O=C(NNc1cc(Br)c(O)c(Br)c1)c1ccccc1 | -1 | 99* | 13 | 0 | -3 | 26
Cc1cccc(C(=O)Nc2nnc(-c3cccnc3)o2)c1 | 3 | 6 | 12 | 1 | 3 | 2
COc1ccc(C2(c3ccc(OC)cc3)NC(=O)N(CC(=O)N3CCOCC3)C2=O)cc1 | . | 0 | . | 0 | . | -8
O=C(NCc1ccco1)c1ccccc1Nc1ccc(F)cc1 | 2 | 99* | -8 | 0 | -1 | 5
O=C1CC(Sc2ncccn2)C(=O)N1c1ccccc1C(F)(F)F (configuration not stated) | 9 | 13 | -6 | 0 | 0 | 25
CC(Oc1cccc(Cl)c1)C(=O)N(C)CC(=O)Nc1ccc(N2CCOCC2)cc1 (configuration not stated) | . | 93* | . | 0 | . | -12
O=C(COC(=O)c1ccc(F)c(S(=O)(=O)N2CCOCC2)c1)NCc1ccccc1 | . | -4 | . | -1 | . | 0
ClCC1NCC(c2ccccc2Cl)c2c1[nH]c1ccccc21 (configuration not stated) | 1 | 98* | -7 | 0 | -8 | -55
Cc1nnc(SCC(=O)Nc2ccccc2F)n(N)c1=O | 6 | -1 | 0 | 0 | -2 | 17
O=C(Cc1ccccc1)N1CCN=C1SCc1ccc([N+](=O)[O-])cc1 | -4 | . | 24 | 0 | -9 | 35
Cc1cc(C)nc(SCC(=O)c2ccc(O)c(O)c2)n1 | 7 | 18 | -14 | 0 | 15 | 38
Nn1c(SCC(=O)Nc2ccc(N3CCOCC3)cc2)nnc1-c1cccc(F)c1 | . | 99* | . | 0 | . | -78
CC(NS(C)(=O)=O)C(c1cccs1)N1CCN(c2ccccc2)CC1 (configuration not stated) | 10 | 99* | -43 | 0 | -7 | -7
Oc1ccc(N=Cc2ccc(-c3cccs3)s2)cc1 | 14 | . | 80 | 0 | 51* | -3
Nc1ccc(C(=O)Nc2nc3ccccc3s2)cc1 | -3 | 94* | 4 | 0 | -4 | 7
Nc1[nH][nH]c(=O)c1N=Nc1ccccc1 | . | . | . | . | . | 7
CN(C)CCCNS(=O)(=O)c1ccc(N2CCC(c3ccc(Cl)cc3)=N2)cc1 | -16 | 91* | 65* | 0 | -2 | .
CCOC(=O)N1CCN(C(=O)/C=C/c2ccc(OC)c(OC)c2)CC1 | -4 | -6 | 13 | 0 | 1 | -2
O=c1c2ccccc2c(C=Nc2ccc(Cl)cn2)c(O)n1-c1cc(Cl)ccc1N1CCOCC1 | 8 | -5 | -34 | 0.4* | -6 | 5
O=C(COC(=O)COc1ccc(Cl)cc1Cl)NC1CCS(=O)(=O)C1 (configuration not stated) | . | -6 | . | 0 | . | 0
CC[C@@]1(C(=O)OC)N[C@H](CN(C)C(=O)COC)[C@@H]2C(=O)N(Cc3ccccc3)C(=O)[C@@H]21 | . | . | . | 0 | . | -8
SMILES | PABP polyA inh | ALR H2O2 inh | UBC9 SUMO inh | Efflux pump mplx | eIF4H FP inh | PABP1 MLLE inh
COC(=O)c1ccc(NC(=O)c2ccc3c(c2)NC(=O)C2CCCN32)cc1 (configuration not stated) | . | -7 | . | 0 | . | .
O=C(CSc1n[nH]c(-c2ccco2)n1)Nc1sc2c(c1C(=O)Nc1ccccc1)CCCC2 | -4 | 98* | 7 | 0 | 2 | -11
CSc1ccc(CN2C(=O)C(C)ON=C2c2ccccc2F)cc1 (configuration not stated) | . | . | . | . | . | 5
Nc1ccc(NC(=O)NC2CCCCC2)cc1 | -9 | 99* | -10 | 0 | -1 | -13
CCC(C)C(=O)N1CCc2cc(-c3csc(N)n3)ccc21 (configuration not stated) | 3 | 98* | 23 | 0 | -7 | 20
CCC1NC(=O)c2cccnc2-n2c1nc1ccc(OC)cc1c2=O (configuration not stated) | . | . | . | . | . | 0
CC(=O)Nc1ccc(SCC(=O)c2cc(C)n(-c3ccccc3)c2C)cc1 | 3 | 99* | 6 | 1 | -2 | 30
CC(=O)CSc1nc2ccccc2s1 | -7 | 98* | -6 | 0 | -3 | 11
COc1ccc(/C=C2\SC(=S)N(C(C)C(=O)NC3C=CS(=O)(=O)C3)C2=O)cc1 (configuration not stated) | 6 | 98* | -2 | 0 | 8 | 33
CC(=O)c1ccc(NC(=O)Nc2ccncc2)cc1 | -8 | -3 | 8 | 0 | -5 | -1
CCCCOC(=O)c1cc(=O)[nH]c(=O)[nH]1 | 61* | -5 | 5 | 0 | -4 | -5
OCCNCc1c(OCc2ccc(Cl)cc2)ccc2ccccc12 | -1 | -14 | 5 | 0 | -6 | 3
Cc1cc(/C=c2/sc3nc4ccccc4n3c2=O)c(C)n1-c1ccccn1 | 21 | -2 | 35 | 1 | 22 | -39
O=C(NCC(c1cccs1)N1CCOCC1)C1CCN(S(=O)(=O)c2c(Cl)cccc2Cl)CC1 (configuration not stated) | . | -10 | . | 0 | . | 4
Cc1cccc(-c2nc(CS(=O)CC(=O)NC3CCCC3)c(C)o2)c1 (configuration not stated) | 9 | . | 15 | . | -3 | 11
Nc1nc2c(nc(SCc3ccccc3Br)n2C2OC(CO)C(O)C2O)c(=O)[nH]1 (configuration not stated) | 11 | 86* | -1 | 0 | 5 | -8
Cc1ccc(Nc2nc(Cl)nc(N(C)C#N)n2)cc1 | 3 | 97* | 20 | 0 | -1 | 3
O=C(NC1CCCCC1)N1CCN(c2ccccc2)CC1 | -14 | . | -25 | 0 | 6 | 5
CCN1C(=O)C(=O)N(CC(=O)Nc2cccc(C(F)(F)F)c2)C1=O | . | -7 | . | 0 | . | 0
Clc1nnc(N2CCCCC2)c2ccccc12 | 0 | 98* | 18 | 0 | -8 | -9
